Holding throughout (set-up): species or system human, MV4-11 + K-562 + COLO205 + SK-N-BE2 + OVCAR-8
For assay [1], the system named is DDR1. The settings on record: compound concentrations: 100 nM and 1000 nM (sheet 'Samples').
Assay [2] concerns DDR2. The following applies: compound concentrations: 100 nM and 1000 nM (sheet 'Samples').
Assay [3] concerns FLT3. The settings on record: compound concentrations: 100 nM and 1000 nM (sheet 'Samples').
Assay [4] has as its system JAK1(JH2domain-pseudokinase). The following applies: compound concentrations: 100 nM and 1000 nM (sheet 'Samples').
The subject of assay [5] is JAK2(JH1domain-catalytic). The settings on record: compound concentrations: 100 nM and 1000 nM (sheet 'Samples').
The subject of assay [6] is MAP3K4. The settings on record: compound concentrations: 100 nM and 1000 nM (sheet 'Samples').
Assay [7] deals with MERTK. The following applies: compound concentrations: 100 nM and 1000 nM (sheet 'Samples').
Assay [8] deals with MLK1. The settings on record: compound concentrations: 100 nM and 1000 nM (sheet 'Samples').
Assay [9] concerns NEK6. The following applies: compound concentrations: 100 nM and 1000 nM (sheet 'Samples').
Assay [10] has as its system PKAC-beta. The following applies: compound concentrations: 100 nM and 1000 nM (sheet 'Samples').
Assay [11] deals with RSK1(Kin.Dom.1-N-terminal). The following applies: compound concentrations: 100 nM and 1000 nM (sheet 'Samples').
The test system of assay [12] is SYK. The settings on record: compound concentrations: 100 nM and 1000 nM (sheet 'Samples').
The test system of assay [13] is CDK1. The settings on record: read-out: apparent Kd; compound concentrations: 100 nM and 1000 nM (sheet 'Samples'), CATDS: 4.2052312432732299E-3; n = 1.
For assay [14], the system named is FN3K. The following applies: read-out: apparent Kd; compound concentrations: 100 nM and 1000 nM (sheet 'Samples'), CATDS: 4.2262124169733604E-3; n = 1.
In assay [15] the test system is MAPK3. The settings on record: read-out: apparent Kd; compound concentrations: 100 nM and 1000 nM (sheet 'Samples'), CATDS: 4.9102061744830498E-3; n = 1.
Assay [16] relates to MAPK7. The settings on record: read-out: apparent Kd; compound concentrations: 100 nM and 1000 nM (sheet 'Samples'), CATDS: 3.9838262564481702E-3; n = 1.
For assay [17], the system named is PKMYT1. The following applies: read-out: apparent Kd; compound concentrations: 100 nM and 1000 nM (sheet 'Samples'), CATDS: 4.7786675943352697E-3; n = 1.
Assay [18] deals with TAOK2. The settings on record: read-out: apparent Kd; compound concentrations: 100 nM and 1000 nM (sheet 'Samples'), CATDS: 4.3468745935786399E-3; n = 1.
The subject of assay [19] is TESK1. The following applies: read-out: apparent Kd; compound concentrations: 100 nM and 1000 nM (sheet 'Samples'), CATDS: 1.6628532352141699E-2; n = 1.
The subject of assay [20] is TUBB6. The settings on record: read-out: apparent Kd; compound concentrations: 100 nM and 1000 nM (sheet 'Samples'), CATDS: 3.8955620012379099E-3; n = 1.
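Throughout, for Kinobeads Data: kinobeads ε competition pulldown from cell lysate, compound preincubated 45 min at 4 °C, bound kinases quantified by LC–MS/MS relative to DMSO control.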

On to `COc1cc(Nc2ncc3c(C)nc(-c4cc5ccccc5[nH]4)n3n2)cc(OC)c1OC` [GW869516X], for which the “Kinobeads Data” value in assay [1], in assay [2], in assay [3], in assay [4], in [5] and in [6] was “no target” throughout. Also, the “Kinobeads Data” value in [7], in assay [8], in assay [9], in assay [10], in assay [11] and in assay [12] was “no target” throughout.

As for `Cn1ncc2c(N)ncnc21` [SKF-18267], the potency estimated from few doses is 1180 nM in assay [13]; 1170 nM in [14]; 844 nM in assay [15]; 1350 nM in assay [16]; 892 nM in assay [17]; 1100 nM in assay [18]. Further, the potency estimated from few doses in assay [19] is 136 nM; in [20], 1430 nM.

Values taken from publication PMC11062922 (Nature Chemical Biology, 2023).
